Our source for the INHIBITION values is ChEMBL document CHEMBL4513216, “Probing the Open Global Health Chemical Diversity Library for Multistage-Active Starting Points for Next-Generation Antimalarials” (ACS Infect Dis, 2020).

Screen size: about 68,000 compounds; about 2,700 (4%) showed an effect of 50% or more. The list comes from a sample in which strong results are over-represented; it also holds similar structures and randomly drawn compounds.

The test relates to Plasmodium berghei. In words: Screen against P. berghei liver stage (PbLuc), transformed with Luciferase, at 2uM. The format is functional, HepG2. The settings on record: tested at 2 uM.
Consider `Cc1nc(N(C)C)nc(N(C)Cc2cnccn2)c1C`, for which the INHIBITION was 20.29%.

`COc1cccc(-n2nnc(C(=O)N3CCC(C(N)=O)CC3)c2C)c1`: the INHIBITION came out at 56.78%. The value for `COc1cc2cc(C)c(SCCN3CCCCC3)nc2cc1OC` was 11.74%; that for `CN1CCC2(C=C(C(=O)N(C)C)c3ccccc32)CC1` was -10.89%; that for `Cc1c(CCC(=O)N2CCCC2c2ccnc(N(C)C)c2)cnn1C` (stereo unspecified) was 24.13%. The value for `COc1cccc([C@@H]2CN(C(=O)c3ccc(C)cc3O)C[C@H]2C(=O)O)c1` was 10.1%. The value for `CN(C)[C@@H]1CCN(C(=O)Cc2cccs2)[C@H]1Cc1ccncc1` was -23.59%; that for `O=C(c1ccon1)N1CCN(c2ccncc2Cl)CC1` was 39.5%; that for `CC(C)N(C)CCCNC(=O)c1cnc(-c2ccccc2)nc1` was 67.83%.

As to `CCc1nnc2n1CCN(C(=O)c1ccc(C(F)(F)F)nc1C)C2`, the INHIBITION was -41.59%.

`Cc1ccsc1CN1C[C@@H]2CN(Cc3cccnc3)CCO[C@@H]2C1`: the INHIBITION came to 4.26%. `N#Cc1cccc(CN2CCC3(CC(C(=O)NCC4CC4)=NO3)C2)c1` (stereo unspecified): the INHIBITION is on record as 7.35%. With `CCOc1ccc(Cl)c(C(=O)NCCC(=O)Nc2ccncc2)n1` the figure was 39.54%; with `O=S1(=O)CCCN1Cc1coc(-c2ccc(C(F)(F)F)cc2)n1`, 1.8%. With `Cc1nnc2n1CCN(CC(=O)N1CCc3ccccc3C1)C2` the figure was 36.64%; with `Cc1ccc(S(=O)(=O)N(C)CC(C)O)c(F)c1` (stereo unspecified), 56.69%; with `COc1cccc(-n2nnc(C(=O)N3CCCC(C)C3)c2C)c1` (stereo unspecified), 5.91%. With `CCN1C[C@@H]2C[C@H](C(=O)Nc3ccccc3)[C@H](C1)O2` the figure was 37.65%; with `COCCN1CCCC(O)(CN2CCN(Cc3ccncc3)CC2)C1=O` (stereo unspecified), 15.73%. In the case of `CCCOC(C)Cn1ccc2[nH]c(=O)c(C#N)cc2c1=O` (stereo unspecified), the INHIBITION worked out at 59.1%. With `CCOC(=O)CNC(=O)Cn1c(-c2ccoc2)nc(C)c1C` the figure was -19.53%; with `Cc1ccc(C(=O)N2CCN(C(=O)C(C)n3ccnc3)CC2)cc1F` (stereo unspecified), 38.65%; with `O=C(CCN1CCCCO1)NC1CCCN(CC2CCCCC2)C1` (stereo unspecified), -0.88%. As to `Cc1cc(Br)c(O)c(-c2nc(N3CCCCC3)sc2C)c1`, the INHIBITION is listed as 14.95%. With `Cn1ccnc1CN1CCC2(CC1)COC2` the figure was 24.23%; with `CCCNC(=O)C(C)n1nc(-c2ccc(C)o2)cc(N)c1=O` (stereo unspecified), 0.86%. With `Cc1ccc(C(=O)N(C)Cc2cscn2)c(=O)[nH]1` the figure was 44.39%; with `CCN1C[C@@H]2CN(S(=O)(=O)c3cccs3)C[C@@H]2C1=O`, 62.25%; with `O=c1ccc2c(n1CCN1CCCC1)CCN(Cc1ccoc1)CC2`, -1.79%.

Consider `CC(C)=CCN1CCN(S(=O)(=O)c2cn(C)cn2)[C@H]2CS(=O)(=O)C[C@H]21`, for which the INHIBITION is listed as 50.98%. For `CN(C)CCNC(=O)c1cnc2c(c1)nc(-c1ccccc1Cl)n2C`, the INHIBITION is -1.73%. The value for `CC(=O)N1CCC2(CC1)CN(C(=O)c1ccc3c(c1)OCCO3)C2` was 41.38%.

Consider `O=C(c1cccnc1Oc1ccc(Cl)cc1)N1CC[C@@H](O)C1`, for which the INHIBITION stood at 18.2%. The value for `CC(=O)N1CCC(CCNC(C)c2cc(C)cc(C)c2)CC1` (stereo unspecified) was 8.03%; that for `O=C(COC1CCCCC1)N1CCCC(n2ccnc2)C1` (stereo unspecified) was -0.13%; that for `O=C(c1cc(F)ccc1O)N1CCN(C(=O)C2CCC2)CC1` was -10%. Regarding `O=C(O)c1ccc(CC2CCN(Cc3ccc(-c4cc[nH]n4)o3)C2)cc1` (stereo unspecified), the INHIBITION is recorded as 16.93%. With `Cc1cccc(-c2ccc(C(=O)NCC3CCCO3)c(=O)[nH]2)c1` (stereo unspecified) the figure was 57.77%. For `NC(=O)CN1CC2(CCC1=O)CCN(Cc1cc(F)ccc1Cl)CC2`, the INHIBITION is 23.7%. Turning to `CCc1cnc(N2CC[C@H]3[C@@H]2CCC(=O)N3CC2CCOCC2)nc1`, the INHIBITION was 8.37%. The value for `Cc1nnc2n1CCN(CCOc1ccccc1)C2` was -55.52%; that for `CNC(=O)c1sccc1S(=O)(=O)NC` was 31.27%. Regarding `O=C(c1c[nH]cn1)N1CCCn2c(CN3CCCCC3)nnc2C1`, the INHIBITION turned out to be 51.26%. Consider `Cc1nnc(CN(C)Cc2ccc(C(=O)Nc3sccc3C#N)cc2)o1`, for which the INHIBITION is 33.9%. In the case of `COc1ccc(Cn2cc(C(=O)N(C)Cc3cnccn3)nn2)cc1`, the INHIBITION is reported as -21.09%. Regarding `Cc1nc(C)n(CC2CCCCN2CC(=O)Nc2cccnc2)n1` (stereo unspecified), the INHIBITION is on record as -12.75%.

As to `COc1c(C(=O)N2CCOC(c3cccs3)C2)c(C)nn1C` (stereo unspecified), the INHIBITION is -11.34%.

As for `CSCC(C)(O)CNC(=O)c1ccc(F)cc1Cl` (stereo unspecified), the INHIBITION came out at -29.65%. With `CC(C)CN1CCN(S(=O)(=O)c2cn(C)cn2)[C@H]2CS(=O)(=O)C[C@H]21` the figure was 15.74%; with `COc1cccc(C(=O)N2CCC3(CCC(=O)N(C(C)C)C3)CC2)c1C`, 63.37%; with `Cc1cc(C)n(-c2nc(C(=O)NCCN3CCC(C)CC3)cs2)n1`, -39.93%.
